Read-out in experiment [1]: Monokine induced gamma interferon (MIG), CXCL9 (gene 4283)
Put plainly: BSK_hDFCGF_MIG: BioMAP Diversity Plus: hDFCGF Assay for Monokine induced gamma interferon (MIG) Biomarker Activity (AID 2283063). The conditions noted are these: primary human foreskin fibroblasts; actives raise or lower the signal. A digest of the protocol:
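MIG signal, determined by ELISA, reflects 24 h chemical exposure of human skin primary fibroblasts. DMSO serves as negative control and baseline.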

Read-out in experiment [2]: Matrix Metallopeptidase 1 (MMP1), MMP1 (gene 4312)
Put plainly: BSK_hDFCGF_MMP1: BioMAP Diversity Plus: hDFCGF Assay for Matrix Metallopeptidase 1 (MMP1) Biomarker Activity (AID 2283064). The following applies: primary human foreskin fibroblasts; actives raise or lower the signal. A digest of the protocol:
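Primary human foreskin fibroblasts in the hDFCGF system were dosed with test chemical, and MMP1 was measured by ELISA 24 h later. Values come from bidirectional curve fitting against the DMSO baseline.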

Read-out in experiment [3]: Vascular cell adhesion molecule 1 (VCAM1), VCAM1 (gene 7412)
Kind of experiment: BSK_hDFCGF_VCAM1: BioMAP Diversity Plus: hDFCGF Assay for Vascular cell adhesion molecule 1 (VCAM1) Biomarker Activity (AID 2283065).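 As to AC50: VCAM-1 protein level quantified by ELISA after 24 h chemical exposure.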 The conditions noted are these: primary human foreskin fibroblasts; actives raise or lower the signal. The method in brief: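 Cells are dosed, cultured for 24 h, then VCAM-1 is quantified by ELISA; signal increases and decreases are both fitted relative to DMSO.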

Read-out in experiment [4]: Plasminogen activator inhibitor-1 (PAI1), SERPINE1 (gene 5054)
Put plainly: BSK_hDFCGF_PAI1: BioMAP Diversity Plus: hDFCGF Assay for Plasminogen activator inhibitor-1 (PAI1) Biomarker Activity (AID 2283066). The following applies: primary human foreskin fibroblasts; actives raise or lower the signal. The method in brief:
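Human foreskin fibroblasts in the hDFCGF system were dosed with compound for 24 h; PAI-1 was quantified by ELISA. Bidirectional curve fitting used DMSO as negative control and baseline.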

Read-out in experiment [5]: Intercellular Adhesion Molecule 1 (ICAM1), ICAM1 (gene 3383)
Put plainly: BSK_KF3CT_ICAM1: BioMAP Diversity Plus: KF3CT Assay for Intercellular Adhesion Molecule 1 (ICAM1) Biomarker Activity (AID 2283067). The following applies: primary human keratinocytes with fibroblasts; actives raise or lower the signal. A digest of the protocol:
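Dose the keratinocyte/fibroblast co-culture, wait 24 h, measure ICAM-1 by ELISA, then fit increases or decreases against DMSO. Cytotoxicity is checked in parallel cultures by SRB total-protein staining.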

Read-out in experiment [6]: Interferon-gamma inducible Protein 10 (IP10), CXCL10 (gene 3627)
Put plainly: BSK_KF3CT_IP10: BioMAP Diversity Plus: KF3CT Assay for Interferon-gamma inducible Protein 10 (IP10) Biomarker Activity (AID 2283068). The following applies: primary human keratinocytes with fibroblasts; actives raise or lower the signal. A digest of the protocol: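 In a primary skin co-culture of keratinocytes and fibroblasts, IP-10 is quantified by ELISA at 24 h after dosing. SRB staining of parallel wells monitors overt toxicity. Curves are fitted both directions against DMSO.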

Experiment [7] can be described thus: BSK_KF3CT_SRB: Viability Assessment in the BioMAP Diversity Plus: KF3CT Assay (AID 2283069). The conditions noted are these: primary human keratinocytes with fibroblasts. The method in brief: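 Human primary keratinocyte plus foreskin fibroblast co-culture exposed to chemicals for 24 h. Total protein measured by 0.1% sulforhodamine B staining after 10% TCA fixation, read at 560 nm; bidirectional fitting versus DMSO baseline.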

Read-out in experiment [8]: Interleukin-1 alpha (IL1a), IL1A (gene 3552)
Kind of experiment: BSK_KF3CT_IL1a: BioMAP Diversity Plus: KF3CT Assay for Interleukin-1 alpha (IL1a) Biomarker Activity (AID 2283070). The following applies: primary human keratinocytes with fibroblasts; actives raise or lower the signal. A digest of the protocol:
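Human keratinocyte plus foreskin fibroblast primary co-culture, sampled 24 h after chemical dosing. IL-1a measured by ELISA; responses fitted bidirectionally against DMSO baseline (negative control), so gain or loss of signal both count.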

Read-out in experiment [9]: TIMP metallopeptidase inhibitor 2 (TIMP2), TIMP2 (gene 7077)
Put plainly: BSK_KF3CT_TIMP2: BioMAP Diversity Plus: KF3CT Assay for TIMP metallopeptidase inhibitor 2 (TIMP2) Biomarker Activity (AID 2283071). The following applies: primary human keratinocytes with fibroblasts; actives raise or lower the signal. The method in brief: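 Human primary keratinocyte/foreskin fibroblast co-culture dosed with chemical and sampled at 24 h. TIMP-2 levels quantified by ELISA; bidirectional fitting against DMSO negative control as baseline.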

Read-out in experiment [10]: C-C motif chemokine 2 (Homo sapiens) (UniProt P13500)
Put plainly: BSK_KF3CT_MCP1: BioMAP Diversity Plus: KF3CT Assay for Monocyte Chemoattractant Protein 1 (MCP1/CCL2) Biomarker Activity (AID 2283073). The conditions noted are these: primary human keratinocytes with fibroblasts; actives raise or lower the signal. A digest of the protocol:
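Keratinocytes and foreskin fibroblasts were co-cultured, dosed with chemical, and sampled 24 h later. MCP-1 was quantified by ELISA, and the endpoint was analyzed with bidirectional fitting using DMSO as negative control.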

Read-out in experiment [11]: Matrix Metallopeptidase 9 (MMP9), MMP9 (gene 4318)
Kind of experiment: BSK_KF3CT_MMP9: BioMAP Diversity Plus: KF3CT Assay for Matrix Metallopeptidase 9 (MMP9) Biomarker Activity (AID 2283074). The following applies: primary human keratinocytes with fibroblasts; actives raise or lower the signal. A digest of the protocol: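 Keratinocyte plus foreskin fibroblast human primary skin co-culture was dosed with chemical and MMP-9 was quantified by ELISA 24 h later. Bidirectional curve fitting used DMSO as negative control and activity baseline.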

Read-out in experiment [12]: urokinase plasminogen activator (uPA), PLAU (gene 5328)
Put plainly: BSK_KF3CT_uPA: BioMAP Diversity Plus: KF3CT Assay for urokinase plasminogen activator (uPA) Biomarker Activity (AID 2283075). The following applies: primary human keratinocytes with fibroblasts; actives raise or lower the signal. A digest of the protocol:
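Human keratinocyte plus foreskin fibroblast primary co-culture exposed to chemical for 24 h. uPA levels were quantified by ELISA, and activity was fitted bidirectionally against a DMSO negative-control baseline.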

Read-out in the next experiment: CD40, CD40 (gene 958)
Put plainly: BSK_LPS_CD40: BioMAP Diversity Plus: LPS Assay for CD40 Biomarker Activity (AID 2283076). The following applies: primary human HUVEC with PBMC; actives raise or lower the signal. A digest of the protocol:
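CD40 signal, measured by ELISA, is fitted in both directions relative to DMSO vehicle. The system is an LPS-driven human vascular primary co-culture of endothelial cells and PBMC, sampled 24 h after compound addition.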

Read-out in experiment [13]: E-selectin (Homo sapiens) (UniProt P16581)
Put plainly: BSK_LPS_Eselectin: BioMAP Diversity Plus: LPS Assay for Eselectin Biomarker Activity (AID 2283077). The following applies: primary human HUVEC with PBMC; actives raise or lower the signal. A digest of the protocol:
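Signal of E-selectin, detected by ELISA, served as the endpoint; cells were umbilical vein endothelium with PBMC, read 24 h after treatment. DMSO defined baseline, and both increases and decreases were fitted.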

Read-out in experiment [14]: Interleukin-8 (IL8), CXCL8 (gene 3576)
Kind of experiment: BSK_LPS_IL8: BioMAP Diversity Plus: LPS Assay for Interleukin-8 (IL8) Biomarker Activity (AID 2283078). The conditions noted are these: primary human HUVEC with PBMC; actives raise or lower the signal. A digest of the protocol: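 Endothelial cells and PBMC from human donors are co-cultured, treated with chemicals and LPS, then assayed for IL-8 by ELISA after 24 h. Parallel SRB staining (0.1% SRB after 10% TCA fixation, 560 nm) flags cytotoxicity.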

Experiment [15] can be described thus: BSK_LPS_SRB: Viability Assessment in the BioMAP Diversity Plus: LPS Assay (AID 2283079).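 Also: total protein by sulforhodamine B absorbance as a cytotoxicity measure; measured one day after compound addition.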 The following applies: primary human HUVEC with PBMC. A digest of the protocol: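 Overt cytotoxicity was gauged by sulforhodamine B total-protein staining in a primary human vascular endothelial and mononuclear cell co-culture 24 h post-dosing. Activity was fitted in both directions relative to DMSO.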

Read-out in experiment [16]: Interleukin-1 alpha (IL1a), IL1A (gene 3552)
Put plainly: BSK_LPS_IL1a: BioMAP Diversity Plus: LPS Assay for Interleukin-1 alpha (IL1a) Biomarker Activity (AID 2283080). The following applies: primary human HUVEC with PBMC; actives raise or lower the signal. A digest of the protocol:
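Measured: IL-1 alpha via ELISA at 24 h in LPS-activated human umbilical vein endothelium–PBMC co-culture. Baseline: DMSO, bidirectional fitting.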

Read-out in experiment [17]: Monocyte Chemoattractant Protein-1 (MCP1), CCL2 (gene 6347)
Kind of experiment: BSK_LPS_MCP1: BioMAP Diversity Plus: LPS Assay for Monocyte Chemoattractant Protein-1 (MCP1) Biomarker Activity (AID 2283081).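 As to AC50: secreted MCP-1 protein quantified by ELISA in culture supernatant.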 The conditions noted are these: primary human HUVEC with PBMC; actives raise or lower the signal. A digest of the protocol:
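LPS-stimulated HUVEC/PBMC co-culture; chemical, 24 h; MCP-1 by ELISA; bidirectional fit vs DMSO; cytotoxicity via SRB (0.1% stain, 10% TCA fix, 560 nm) in parallel wells.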

Experiment [18] can be described thus: BSK_LPS_PGE2: BioMAP Diversity Plus: LPS Assay for Prostaglandin E2 (PGE2) Biomarker Activity (AID 2283082). The following applies: primary human HUVEC with PBMC; actives raise or lower the signal. A digest of the protocol:
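HUVEC plus PBMC co-culture stimulated with LPS; secreted PGE2 quantified by ELISA 24 h after chemical dosing. Activity fitted bidirectionally against DMSO as negative control and baseline; parallel SRB total-protein staining served as cytotoxicity check.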

Active and inactive are the calls of the source. The calls were made as follows: active = hit-call score of the fitted dose curve at least 0.9, where 1 is the maximum; inactive = score below 0.9.

Chain of E-selectin (Homo sapiens) (P16581 whole entry, looked up): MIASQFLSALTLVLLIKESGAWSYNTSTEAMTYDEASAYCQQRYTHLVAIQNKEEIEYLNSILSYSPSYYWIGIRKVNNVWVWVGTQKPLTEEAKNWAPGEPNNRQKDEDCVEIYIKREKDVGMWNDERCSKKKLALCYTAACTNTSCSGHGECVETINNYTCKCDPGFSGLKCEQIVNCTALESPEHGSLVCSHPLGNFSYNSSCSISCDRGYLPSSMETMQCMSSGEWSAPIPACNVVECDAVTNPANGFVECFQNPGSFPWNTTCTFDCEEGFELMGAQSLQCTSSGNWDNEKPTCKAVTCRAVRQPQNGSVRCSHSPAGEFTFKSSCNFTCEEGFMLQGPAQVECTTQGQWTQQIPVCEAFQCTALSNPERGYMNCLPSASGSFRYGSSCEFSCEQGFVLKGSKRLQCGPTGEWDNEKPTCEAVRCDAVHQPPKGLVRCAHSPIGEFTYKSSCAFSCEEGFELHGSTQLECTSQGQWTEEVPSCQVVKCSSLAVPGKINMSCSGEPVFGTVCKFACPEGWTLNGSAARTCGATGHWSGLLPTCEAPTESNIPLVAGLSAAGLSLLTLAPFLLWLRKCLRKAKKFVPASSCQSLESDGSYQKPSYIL

For the molecule `CCCc1ccccc1`, the result in [1], in experiment [2], in experiment [3], in experiment [4], in experiment [5] and in experiment [6] was inactive. Moreover, the outcome in experiment [7], in experiment [8], in experiment [9], in experiment [10], in experiment [11] and in experiment [12] was inactive. For the same molecule, the outcome in the experiment with CD40, CD40 (gene 958) is “inactive”; in experiment [13], “inactive”; in [14] it was “inactive”; in [15] it was “inactive”; in experiment [16], “inactive”; in [17], “inactive”. Besides, the result in experiment [18] was inactive.

In the case of `O=C(O)c1cccc(C(=O)O)c1`, the result in experiment [1], in experiment [2], in [3], in [4], in experiment [5] and in [6] was inactive. The outcome is “inactive” in experiment [7]; “inactive” in experiment [8]; “inactive” in [9]; “inactive” in [11]; “inactive” in experiment [12]; “inactive” with CD40, CD40 (gene 958). Further, the result in experiment [13], in [14], in experiment [15], in [16], in experiment [17] and in experiment [18] was inactive. Further, the AC50 – broadly, the midpoint of the concentration-response curve, whichever way the signal moves – in experiment [10] is 0.323 µM (active).

With `O=C(O)c1ccc2c(c1)nc(C(=O)NC1CCN(C3CC3)CC1)n2Cc1cc(-c2ccc(Cl)s2)on1`, the result in experiment [1], in experiment [2], in [3], in experiment [4], in experiment [5] and in experiment [6] was inactive. Also, the result in experiment [7], in experiment [8], in experiment [9], in experiment [10], in experiment [11] and in experiment [12] was inactive. The outcome with CD40, CD40 (gene 958) was “inactive”; in experiment [13], “inactive”; in experiment [14], “inactive”; in experiment [15], “inactive”; in experiment [16] it was “inactive”; in experiment [17] it was “inactive”. In addition, the result in [18] was inactive.

Consider `CCCCCCCCCCCCCCO`, for which the concentration at half-maximal activity (AC50) was 10.8 µM (active) in experiment [1]; 20 µM (active) in experiment [3]; 27 µM (active) in experiment [4]; 36.6 µM (active) with CD40, CD40 (gene 958); 34 µM (active) in experiment [14]; 30.7 µM (active) in experiment [15]. Moreover, the AC50 is 30.2 µM (active) in experiment [16] and 31.2 µM (active) in experiment [17]. For the same molecule, the outcome in [2], in experiment [5], in [6], in experiment [7], in [8] and in experiment [9] was inactive. Further, the outcome in experiment [10], in experiment [11], in experiment [12] and in experiment [18] was inactive.

Consider `NNC(=O)c1ccncc1`, for which the result in experiment [1], in experiment [3], in experiment [4], in experiment [5], in [6] and in experiment [7] was inactive. Also, the outcome in experiment [8] is “inactive”; in experiment [9] it was “inactive”; in [10], “inactive”; in [11], “inactive”; in [12], “inactive”; with CD40, CD40 (gene 958) it was “inactive”. Also, the result in [13], in experiment [14], in [15], in experiment [16], in [17] and in [18] was inactive.

With `NC(=O)N1c2ccccc2C=Cc2ccccc21`, the outcome in [1], in [2], in experiment [3], in experiment [4], in experiment [5] and in experiment [6] was inactive. For the same molecule, the result in [7], in [8], in experiment [9], in experiment [10], in experiment [11] and in experiment [12] was inactive. Also, the outcome with CD40, CD40 (gene 958) was “inactive”; in experiment [13], “inactive”; in [14] it was “inactive”; in [15], “inactive”; in experiment [16], “inactive”; in experiment [17] it was “inactive”. Moreover, the result in experiment [18] was inactive.

Regarding `C[Si](C)(C)C(F)(F)C(F)(F)C(F)(F)F`, the result in experiment [1], in [2], in experiment [3], in [4], in experiment [5] and in experiment [6] was inactive. Besides, the outcome in experiment [7], in [8], in experiment [9], in [10], in [11] and in experiment [12] was inactive. For the same molecule, the outcome was “inactive” with CD40, CD40 (gene 958); “inactive” in experiment [13]; “inactive” in experiment [14]; “inactive” in experiment [15]; “inactive” in [16]; “inactive” in [17]. Besides, the outcome in experiment [18] was inactive.

The values are drawn from PubChem BioAssay (EPA / NIEHS).
